# Test results: the supplement of paper PMC3545927
# The list shows a part of the results. How many sequences the whole screen found active is unknown.
# Target: furin, P09958
# Experiment: furin cleavage Z-score vs untreated control; higher = more cleavage, active = 3.5 or more, inactive = 1 or less, 8 variable residues between constant flanks
# Outline: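 To give the cleavage Z-score, log read counts were set against furin-free reactions, lowess-adjusted and scaled by median absolute deviation. These counts came from PCR adapter-tagged, sequenced DNA released when purified furin cut 8-mer peptides fused to a cDNA oligonucleotide and held on magnetic beads by their N-terminus. Digests were 0.01 ml, 1:10 enzyme:substrate, in 50 mM HEPES pH 7.5 with CaCl2 and NaCl, for 7.5, 15 or 30 min.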
# Chain of furin, P09958 (P09958 whole entry): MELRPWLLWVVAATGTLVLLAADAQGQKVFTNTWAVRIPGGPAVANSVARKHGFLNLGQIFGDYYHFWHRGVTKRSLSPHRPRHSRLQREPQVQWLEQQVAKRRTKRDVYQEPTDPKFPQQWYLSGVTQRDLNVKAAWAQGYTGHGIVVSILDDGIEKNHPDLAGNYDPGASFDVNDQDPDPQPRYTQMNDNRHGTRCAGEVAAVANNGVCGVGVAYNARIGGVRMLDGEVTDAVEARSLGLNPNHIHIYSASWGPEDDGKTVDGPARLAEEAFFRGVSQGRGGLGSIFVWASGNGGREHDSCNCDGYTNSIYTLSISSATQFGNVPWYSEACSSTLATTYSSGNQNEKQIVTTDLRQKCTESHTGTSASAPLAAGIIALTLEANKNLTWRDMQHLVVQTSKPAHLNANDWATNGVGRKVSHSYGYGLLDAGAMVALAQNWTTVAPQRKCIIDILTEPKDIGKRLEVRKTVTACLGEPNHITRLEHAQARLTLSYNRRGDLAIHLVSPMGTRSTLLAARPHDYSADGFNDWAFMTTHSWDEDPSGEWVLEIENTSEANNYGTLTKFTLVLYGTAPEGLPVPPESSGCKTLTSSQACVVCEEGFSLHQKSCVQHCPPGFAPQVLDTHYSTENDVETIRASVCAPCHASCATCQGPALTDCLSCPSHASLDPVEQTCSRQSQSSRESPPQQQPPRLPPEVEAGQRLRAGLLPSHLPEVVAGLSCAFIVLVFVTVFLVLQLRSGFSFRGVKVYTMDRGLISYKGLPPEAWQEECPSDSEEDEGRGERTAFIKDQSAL
Sequence,furin cleavage Z-score (7.5 min),furin cleavage Z-score (15 min),furin cleavage Z-score (30 min)
CAPLTDFDQGAGNASASA [HC391],-0.36 (inactive),-0.0198 (inactive),-2.39 (inactive)
CAVLAGIAYFAGNASASA [HC338],-0.161 (inactive),0.738 (inactive),-0.272 (inactive)
CAEHTTPCSGAGNASASA [HC1975],-1.73 (inactive),-1.12 (inactive),0.179 (inactive)
CATYPCSGSWAGNASASA [HC1849],-0.56 (inactive),-0.736 (inactive),-0.826 (inactive)
CARLRRLAEGAGNASASA [FS-2715],-0.759 (inactive),-0.389 (inactive),-0.211 (inactive)
CARYRRGFIHAGNASASA [FS-1810],1.59,3.75 (active),4.82 (active)
CARYRRWMKNAGNASASA [FS-2321],-1.37 (inactive),-0.188 (inactive),2.73
CARYRRHGTHAGNASASA [FS-1942],3.5,5.79 (active),6.5 (active)
CARYRRVAEGAGNASASA [FS-1980],3.4,4.71 (active),4.58 (active)
CARYRRVITVAGNASASA [FS-1844],-0.325 (inactive),-0.579 (inactive),0.939 (inactive)
CARPWRPAEGAGNASASA [FS-2442],-1.33 (inactive),-0.417 (inactive),0.551 (inactive)
CAGLQDCTMLAGNASASA [HC1524],1.18,0.431 (inactive),0.816 (inactive)
